# Activity calls are given as the source filed them.
# Legend:
# [1] = optical density shifts of acrAB sulA E. coli – strain DRC41, OD650, 48 h, E. coli filamentation inducer project, primary screen (AID 1152); settings: higher = more signal, called active from +8 up or from −8 down;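 note: E. coli MC1000 strain DRC41 lacking acrAB efflux pump and sulA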
# [2] = probe aLefty1 binding on compound microarray – biochemical, small-molecule microarray, 635/667 nm fluorescence, primary screen (AID 1153); settings: higher = more signal;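 note: score merges spot fluorescence with signal-to-noise ratio from the scanned slide images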
# [3] = plasmodial surface anion channel blockers, osmotic lysis – cell-based, P. falciparum Indochina, OD700, 1 h, primary screen (AID 1154); settings: P. falciparum Indochina infected RBC osmotic lysis, higher = more signal, called active from +8 up or from −8 down
# [4] = plasmodial surface anion channel blockers, osmotic lysis – cell-based, P. falciparum Indochina, OD700, 2 h, primary screen (AID 1155);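 note: lysis reports solute entry through the parasite surface anion channel PSAC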; settings: P. falciparum Indochina infected erythrocytes, higher = more signal, called active from +8 up or from −8 down
# [5] = changes in parasitized red cell lysis, either direction – P. falciparum Indochina, OD700, 3 h, PSAC antagonist project, primary screen (AID 1156); settings: P. falciparum-infected erythrocytes, osmotic lysis, higher = more signal, called active from +8 up or from −8 down
# [6] = plasmodial surface anion channel blockers, osmotic lysis – cell-based, P. falciparum Indochina, OD700, 18 h, primary screen (AID 1157); settings: P. falciparum Indochina infected erythrocytes, osmotic lysis OD700, 18 h; higher = more signal, called active from +8 up or from −8 down
# [7] = S6 kinase pathway phospho-S6 level changes – cell-based, A549, cytoblot, luminescence, serum-stimulated, primary screen (AID 1158); settings: 5 h, higher = more signal;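 note: serum-stimulated A549 lung adenocarcinoma cells; signal is phosphorylated S6 detected by cytoblot immunostaining with HRP secondary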
# [8] = molecular target: NADPH oxidase 2 (Homo sapiens) (UniProt P04839); test: compounds shifting NOX2 Amplex Red fluorescence – cell-based, HEK293-NOX2, PMA-stimulated, NOX inhibitor project, primary screen (AID 1159); settings: 45 min, higher = more signal, called active from +8 up or from −8 down; note: test concentration not given here
# Sequence of NADPH oxidase 2 (Homo sapiens) (P04839 whole entry, looked up): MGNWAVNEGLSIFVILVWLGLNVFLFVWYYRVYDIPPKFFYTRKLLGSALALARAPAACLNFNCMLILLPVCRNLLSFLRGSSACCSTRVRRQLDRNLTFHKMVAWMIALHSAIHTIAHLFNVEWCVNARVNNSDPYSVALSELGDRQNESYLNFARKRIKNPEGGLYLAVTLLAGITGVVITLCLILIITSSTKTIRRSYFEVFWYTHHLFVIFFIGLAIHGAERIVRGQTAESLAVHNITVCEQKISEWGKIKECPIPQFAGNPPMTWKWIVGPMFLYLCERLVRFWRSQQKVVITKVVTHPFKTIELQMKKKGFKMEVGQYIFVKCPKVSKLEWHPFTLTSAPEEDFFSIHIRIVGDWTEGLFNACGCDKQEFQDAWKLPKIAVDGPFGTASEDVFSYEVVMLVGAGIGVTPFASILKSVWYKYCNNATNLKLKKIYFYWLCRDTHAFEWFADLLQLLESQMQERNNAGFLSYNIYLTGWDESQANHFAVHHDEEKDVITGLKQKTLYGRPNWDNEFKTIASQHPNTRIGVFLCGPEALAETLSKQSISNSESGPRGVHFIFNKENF
# [9] = molecular target: NADPH oxidase 4 (Homo sapiens) (UniProt Q9NPH5); test: compounds shifting NOX4 Amplex Red fluorescence – cell-based, HEK293-NOX4, tetracycline-induced, NOX inhibitor project, primary screen (AID 1160); settings: HEK293-NOX4, Amplex Red H2O2 fluorescence, 45 min; higher = more signal, called active from +8 up or from −8 down
# Sequence of NADPH oxidase 4 (Homo sapiens) (Q9NPH5 whole entry, looked up): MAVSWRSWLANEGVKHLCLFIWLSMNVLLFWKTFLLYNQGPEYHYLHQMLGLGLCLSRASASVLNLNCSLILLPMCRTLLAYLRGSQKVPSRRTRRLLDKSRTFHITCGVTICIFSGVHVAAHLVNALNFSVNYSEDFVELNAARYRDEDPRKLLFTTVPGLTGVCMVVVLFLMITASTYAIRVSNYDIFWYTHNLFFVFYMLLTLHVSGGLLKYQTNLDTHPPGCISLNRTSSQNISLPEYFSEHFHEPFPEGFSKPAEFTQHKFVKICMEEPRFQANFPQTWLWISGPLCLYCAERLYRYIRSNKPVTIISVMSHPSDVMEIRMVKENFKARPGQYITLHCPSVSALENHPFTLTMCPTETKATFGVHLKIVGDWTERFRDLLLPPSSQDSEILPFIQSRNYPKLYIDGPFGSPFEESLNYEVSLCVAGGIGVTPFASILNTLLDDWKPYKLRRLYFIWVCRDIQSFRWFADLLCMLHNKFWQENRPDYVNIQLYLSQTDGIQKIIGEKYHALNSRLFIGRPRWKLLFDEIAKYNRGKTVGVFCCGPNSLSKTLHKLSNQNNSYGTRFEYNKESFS
# [10] = molecular target: NADPH oxidase 5 (Homo sapiens) (UniProt Q96PH1); test: compounds shifting NOX5 Amplex Red fluorescence – cell-based, HEK293-NOX5, NOX inhibitor project, primary screen (AID 1161); settings: HEK293-NOX5, ionomycin, 45 min, higher = more signal
# Sequence of NADPH oxidase 5 (Homo sapiens) (Q96PH1 whole entry, looked up): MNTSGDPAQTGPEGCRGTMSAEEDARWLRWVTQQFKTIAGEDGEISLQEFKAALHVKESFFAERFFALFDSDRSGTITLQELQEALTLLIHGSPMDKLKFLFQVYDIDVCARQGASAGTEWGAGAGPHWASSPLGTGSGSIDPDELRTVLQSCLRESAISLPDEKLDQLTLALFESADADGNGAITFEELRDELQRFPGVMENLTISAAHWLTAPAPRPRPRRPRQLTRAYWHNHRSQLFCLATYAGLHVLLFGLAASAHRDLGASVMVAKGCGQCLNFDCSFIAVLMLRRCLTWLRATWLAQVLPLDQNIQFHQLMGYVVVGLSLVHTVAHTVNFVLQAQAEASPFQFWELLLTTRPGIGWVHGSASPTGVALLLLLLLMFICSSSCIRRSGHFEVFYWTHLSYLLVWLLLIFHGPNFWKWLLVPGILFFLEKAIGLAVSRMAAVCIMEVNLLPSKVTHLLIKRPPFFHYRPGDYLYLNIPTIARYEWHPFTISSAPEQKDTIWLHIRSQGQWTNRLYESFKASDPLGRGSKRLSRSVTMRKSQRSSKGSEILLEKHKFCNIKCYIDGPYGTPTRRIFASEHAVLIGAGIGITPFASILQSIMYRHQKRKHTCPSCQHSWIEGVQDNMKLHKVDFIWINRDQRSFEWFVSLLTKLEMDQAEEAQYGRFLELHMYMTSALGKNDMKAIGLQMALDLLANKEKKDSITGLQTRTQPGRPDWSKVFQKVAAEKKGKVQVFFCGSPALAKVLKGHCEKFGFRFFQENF
# [11] = compound effects on lung adenocarcinoma cell viability – A549, calcein-AM fluorescence, 48 h, basal, profiling panel (AID 1162); settings: higher = more signal; note: test concentration not given here
# [12] = compound effects on differentiated 3T3-L1 adipocyte viability – cell-based, 3T3-L1 adipocytes, calcein-AM fluorescence, 48 h, basal, profiling panel (AID 1163); settings: 3T3-L1 adipocytes viability, higher = more signal; note: test concentration not given here
# [13] = compound effects on hepatocellular carcinoma cell viability – HepG2, calcein-AM fluorescence, 48 h, basal, profiling panel (AID 1164); settings: higher = more signal; note: test concentration not given here
# [14] = compound effects on multiple myeloma cell viability – MM1S, calcein-AM fluorescence, 48 h, basal, profiling panel (AID 1165); settings: higher = more signal;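 note: viability of MM1S multiple myeloma cells under basal unstimulated conditions; test concentration not given here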
# [15] = calcein-AM signal in unstimulated myeloma cells – cell-based, calcein-AM fluorescence, 48 h, PK04 Diversity Set, profiling panel (AID 1166); settings: RPMI8226 myeloma viability, higher = more signal;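 note: cells grown under basal conditions without added stimulus; test concentration not given here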
# [16] = JC-1 mitochondrial signal, unstimulated HepG2 cells – cell-based, JC-1 fluorescence, 24 h, 100 nL compound, profiling panel (AID 1167); settings: HepG2 mitochondrial potential, higher = more signal; note: test concentration not given here
# [17] = JC-1 mitochondrial signal, unstimulated adipocytes – cell-based, JC-1 fluorescence, 3T3-L1 adipocytes, 24 h, 100 nL compound, profiling panel (AID 1168); settings: JC-1 mitochondrial fluorescence, higher = more signal, called active from +8 up or from −8 down; note: test concentration not given here
# [18] = JC-1 mitochondrial signal, unstimulated myeloma cells – cell-based, JC-1 fluorescence, RPMI8226, 24 h, 100 nL compound, profiling panel (AID 1169); settings: JC-1 mitochondrial potential fluorescence, higher = more signal; note: test concentration not given here
# [19] = JC-1 mitochondrial signal, unstimulated MM1S myeloma – cell-based, JC-1 fluorescence, 24 h, 100 nL compound, profiling panel (AID 1170); settings: MM1S mitochondrial potential, higher = more signal; note: test concentration not given here
# [20] = resazurin metabolic signal in A549 cells – cell-based, resazurin fluorescence, 24 h, PK04 Diversity Set, profiling panel (AID 1171); settings: A549 viability, higher = more signal, called active from +8 up or from −8 down; note: test concentration not given here
SMILES,z-score [1],composite z-score [2],z-score [3],z-score [4],z-score [5],z-score [6],z-score [7],z-score [8],z-score [9],z-score [10],z-score [11],z-score [12],z-score [13],z-score [14],z-score [15],z-score [16],z-score [17],z-score [18],z-score [19],z-score [20]
COCC(=C=CC[C@H](O)c1cccc(OCCO)c1)C[C@H](O)c1cc(Cl)cc(Cl)c1O,0.652 (inactive),0.0012,22.1 (active),5.78 (inactive),0.658 (inactive),1.21 (inactive),0.232,-0.707 (inactive),-0.429 (inactive),-1.25,0.593,-0.317,0.956,-0.967,-0.193,0.277,0.86 (inactive),0.262,-0.931,0.627 (inactive)
O=C1[C@@]23C=C(Br)[C@H](C[C@@H]2COC3)[C@]12CO2,-0.508 (inactive),0.151,0.483 (inactive),-0.0352 (inactive),-0.103 (inactive),-0.334 (inactive),0.424,0.447 (inactive),-1.92 (inactive),-4.05,-0.186,-0.959,-1.1,-3.17,-2.02,-2.21,-1.42 (inactive),-1.3,-2.19,-0.453 (inactive)
COc1ccc([Si](C)(C)[C@@H]2[C@@H](CCn3cc([C@H](O)c4ccccc4)nn3)O[C@]3(C(=O)N(Cc4cccc(N5CCC5=O)c4)c4ccccc43)[C@H]2C)cc1,-0.811 (inactive),-0.144,10.4 (active),2.06 (inactive),0.538 (inactive),0.989 (inactive),0.135,0.702 (inactive),1.4 (inactive),2.32,0.208,0.745,-0.924,-0.6,-0.984,-0.262,1.15 (inactive),-0.735,-0.487,0.0773 (inactive)
COC(=O)[C@@]1(Cc2ccc(OC)cc2)[C@H]2c3cc(C(=O)N4CCCC4)n(CCCNc4ncc(C(F)(F)F)cc4Cl)c3C[C@H]2CN1C(=O)c1ccccc1,-1.46 (inactive),0.982,10.1 (active),1.37 (inactive),2.15 (inactive),1.13 (inactive),-0.0195,0.128 (inactive),0.577 (inactive),1.65,-1.54,-1.03,-0.841,-1.9,-4.57,0.261,-1.31 (inactive),-0.873,-1.28,-0.577 (inactive)
COCC(=C=CC[C@H](O)c1ccccc1OCCO)CCO,0.0257 (inactive),-0.206,2.69 (inactive),-0.0718 (inactive),-0.107 (inactive),0.0371 (inactive),-0.509,0.281 (inactive),0.263 (inactive),-0.397,0.474,-0.233,0.304,-0.48,-0.0001,-0.853,-0.624 (inactive),-0.345,-0.654,-0.323 (inactive)

# Reference: PubChem BioAssay
